Measured values taken from the supplement of paper PMC6555819.

Columns and labels:
Experiment in all cases: PBM binding z-score (relative to random genomic background probes); higher = stronger binding; sequences stand for … in GC…GCGATTGACAGCGTAGAATGAAGG
[1] = tested on: PPARg:RXRa DBDmut IVT, anti-RXR (DBD mutation: RXRa K156A/R161A, NR concentration 270 nM, RXRa partner concentration 90 nM)
Outline: (§1)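 Probes were double-stranded and carried 34-nt variable regions with direct-repeat seeds, single-nucleotide variants, half-site ablations and random human genomic background sequences, printed on custom Agilent 4×180K protein-binding microarrays. Arrays were incubated 1 h with ligand-free nuclear receptor dimers in PBS pH 7.4, 2% milk, 0.02% Triton X-100, 1 mM DTT, 0.2 mg/mL BSA and 0.4 mg/ml salmon testes DNA. Antibodies against each partner (one per run) detected binding, and scanned fluorescence was regression-normalized. Binding z-scores use the random background probes as reference.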

[2] = tested on: PPARg:RXRa IVT, anti-PPARg (NR concentration 270 nM, RXRa partner concentration 90 nM)
Outline: as §1

[3] = tested on: PPARg DBDmut:RXRa IVT, anti-PPARg (DBD mutation: PPARg1 K132A/R137A, NR concentration 270 nM, RXRa partner concentration 90 nM)
Outline: as §1

[4] = tested on: PPARg DBDmut IVT, anti-PPARg (DBD mutation: PPARg1 K132A/R137A, NR concentration 270 nM)
Outline: as §1

[5] = tested on: PPARg homodimer (NR concentration 180 nM)
Outline: as §1

[6] = tested on: PXR:RXRa (NR concentration 270 nM, RXRa partner concentration 90 nM)
Outline: as §1

[7] = tested on: PXR homodimer (NR concentration 270 nM)
Outline: as §1

[8] = tested on: RARa:RXR (NR concentration 270 nM, RXRa partner concentration 90 nM)
Outline: as §1

[9] = tested on: RARa homodimer (NR concentration 270 nM)
Outline: as §1

[10] = tested on: RARb:RXRa (NR concentration 270 nM, RXRa partner concentration 90 nM)
Outline: as §1

| Sequence | PBM binding z-score [1] | PBM binding z-score [2] | PBM binding z-score [3] | PBM binding z-score [4] | PBM binding z-score [5] | PBM binding z-score [6] | PBM binding z-score [7] | PBM binding z-score [8] | PBM binding z-score [9] | PBM binding z-score [10] |
| --- | --- | --- | --- | --- | --- | --- | --- | --- | --- | --- |
| TCTACAGGGTCAAAGGCCAGAGTACGAATGTCGA | 2.69 | 4.11 | 0.545 | 0.757 | 1.6 | 4.1 | 0.202 | 5.76 | 0.385 | 4.29 |
| TTACCAGGGTGAAAGGTCGTTGATGCACGCCTTG | 2.27 | 4.77 | 0.849 | 0.523 | 3.33 | 4.25 | 0.522 | 5.93 | 0.262 | 2.59 |
| CCTTACGGGTCACGAGGTTATAACACGACGAGCG | 3.55 | 5.17 | 1.01 | 0.726 | 2.11 | 4.38 | 0.145 | 5.6 | 0.574 | 4.58 |
| ACTAGCAGGCCAAGTTTAGGTCACTCAAACAAAG | 0.729 | 1.54 | -0.154 | -0.113 | 0.824 | 0.86 | 0.177 | 1.7 | -0.431 | 2.33 |
| ACTAGCAGGCCAAGGGTCACGCAAGATTAGTCCG | 1.52 | 4.53 | 0.585 | -0.153 | 2.62 | 4.25 | -0.0194 | 5.33 | 0.787 | 4.2 |
| CAAACTAGGTCAACGGAAGGTCAAAGTCCGCATG | 8.48 | 8.61 | 4.8 | 2.05 | 7.1 | 5.74 | 2.3 | 7.48 | 2.65 | 5.04 |
| AATACAGGGTCACTAGGCCTGAGTAGGTACGAAT | 2.96 | 4.76 | 1.25 | 1.34 | 2.04 | 2.85 | 0.251 | 3.86 | 0.431 | 4.06 |
| AGTCAAAGTTCACTCGGTAACGTAAGATTCAGCT | 0.841 | 2.9 | 1.02 | 1.36 | 2.4 | 4.21 | 2.5 | 3.1 | 1 | 4.76 |
| TGAATGAGCTTATAAGATCAGGGAACGTTGCAAA | -1.43 | -0.528 | 0.471 | 0.179 | -0.626 | -0.456 | -0.325 | -0.125 | -0.206 | -1.12 |
| TCTAGTTGGTCACGGAGGTAACACACGACGGGTA | 2.14 | 2.58 | 0.811 | 0.805 | 0.896 | 0.407 | 0.258 | 0.834 | 0.81 | 1.8 |
| CGAACTAGGTCAAGGGCAGTGAATCTCCGCACGC | 7.67 | 8.29 | 1.07 | 0.971 | 1.46 | 1.14 | -0.131 | 1.86 | -0.096 | 4.13 |
| CAGCCTAGGTAAGGGCCAGTATAGGAGGAACGTT | -0.707 | -0.473 | 0.308 | -0.484 | 0.0729 | -0.698 | -0.364 | -0.562 | -0.726 | -0.0366 |
| TCTTGTAGATCAACAGGAGGTTAAGACAGATCGA | 1.59 | 0.984 | 0.978 | 0.46 | -0.0911 | 0.727 | -0.273 | 0.694 | 0.154 | 0.534 |
| GCTAGCAGGCCTTTTGGGTCACTCAATGACGGGC | 0.302 | 0.843 | -1.25 | -1.51 | -0.592 | 0.137 | -0.69 | 0.937 | -0.611 | 1.06 |
| TCTCGGAGGACACGAAGGTCAGAGTTTTCCAGAG | 1.44 | 1.35 | -0.952 | -0.619 | 1.53 | 2 | 1.37 | 2.07 | 0.114 | 3.32 |
| CGTCCAAGGTCAGAGAAGTCAGTGAATGCCGAGT | 2.46 | 2.18 | -0.292 | -0.903 | 1.38 | 2.55 | 0.728 | 2.86 | 0.262 | 4.68 |
| TGAATGAGGTTAAAGATCAGGGGACGTGGCGTCG | 2.48 | 3.35 | 1.21 | 0.582 | 1.75 | 1.7 | -0.086 | 3.31 | 0.0279 | 2.11 |
| TATACAGGGTCAAAGGCAAGAGTACGAATGTCGA | 2.4 | 4.77 | 3.32 | 1.87 | 2.27 | 3.86 | 1.15 | 5.3 | 1.42 | 4.43 |
| TAGCCTAGGTCATGCGGGCCGGTATAGTGTCGGC | 1.61 | 2.8 | -0.135 | -0.829 | 1.05 | 1.04 | -0.496 | 2.14 | -0.545 | 3.61 |
| AGTCAAAGTTCACTAGGTAACGTATGATTCAGCT | 2.65 | 4.66 | 1.13 | 1.39 | 2.15 | 3.83 | 2.69 | 2.93 | 1.04 | 4.76 |
| CCAGACAGGGGAAAGGTAACTCAGTCTGGTACGC | -0.0945 | 0.279 | -0.482 | -1.01 | 0.356 | 0.0184 | -0.106 | 0.15 | -0.374 | 0.202 |
| TCTTGTATATCAAAGGTTAAGAAAGCCGAAGCCT | 1.87 | 2.65 | 0.898 | 0.823 | 1.29 | 1.93 | 0.544 | 2.96 | 0.898 | 2.22 |
| ACTAGCAGGCCAAGTTTGGGTGACTCAAACAAAG | 0.661 | 0.765 | -1.13 | -1.09 | -0.815 | -0.475 | -0.715 | -0.198 | -0.374 | 0.418 |
